Reference: PubChem BioAssay (Tox21)
Unmarked numbers belong to inactive results. Results filed as inconclusive are left out. A call without a number means that no potency is given here. Active and inactive are the calls of the source. Unless noted, calls follow the shape of the full dose curve. Square brackets hold non-standard residues; d marks the D form. Peptide text beside a SMILES is read from it. * marks the point of attachment. Sta = CC(C)C[C@H](N)[C@@H](O)CC(=O)O; Isovaleryl = CC(C)CC(=O)*

Experiments:
[1] = Nuclear factor erythroid 2-related factor 2/antioxidant responsive element (Nrf2/ARE) small molecule agonists: qHTS cell viability counter screen in human keratinocytes (AID 1919968; active = well fitted curve in the direction sought with a large enough effect in the repeat runs; an effect the other way counts as inactive or inconclusive; also: nearly all actives have a fitted effect of over 55% in size; also: potency is read from the fitted curve at half-maximal effect)
Summary of the method: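 KeratinoSens HaCaT cells, 1,500/well, preincubated 5 h, then exposed to compounds in DMSO for 23 h at 37 C/5% CO2. Viability read as CellTiter-Fluor fluorescence after 1 h, in the same wells as the ARE-luciferase read.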

[2] = Nuclear factor erythroid 2-related factor 2/antioxidant responsive element (Nrf2/ARE) small molecule agonists: luciferase reporter gene qHTS assay in human keratinocytes (AID 1919969); also: nearly all actives have a fitted effect of over 35% in size; also: potency is read from the fitted curve at half-maximal effect
[3] = target: KiSS-1 receptor (Homo sapiens) (UniProt Q969F8); assay: Human kisspeptin (KISS1R) small molecule agonists, calcium flux assay in KISS1R-HEK293 cells (AID 1920064; active = well fitted curve in the direction sought with a large enough effect in the repeat runs; an effect the other way counts as inactive or inconclusive)
Summary of the method: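 HEK293 cells stably expressing human KISS1R were loaded with calcium dye for 1 h at 37 C, then given compound; fluorescence (Ex/Em 480/540) was read kinetically for 3 min. Fifteen concentrations, triplicate.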

[4] = G protein-coupled receptor (GPCR) small molecule agonists, calcium flux assay: HEK293 wild type cell line counter screen (AID 1920065)
Summary of the method: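 Wild-type HEK293 cells plated 18 h, loaded with calcium dye 1 h at 37 C, then compounds added in agonist mode (ATP as positive control). Kinetic fluorescence Ex/Em 480/540 recorded 3 min at 1 sec intervals; 15 concentrations, triplicate.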

[5] = p53 small molecule agonists, cell-based qHTS assay with human liver microsomes (AID 1963577);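 also: p53 response element beta-lactamase reporter cells with liver microsomes plus NADPH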
Summary of the method: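 With metabolic activation: human liver microsomes (0.5 mg/mL final) plus NADPH (0.5 mg/mL final) added alongside compounds to p53RE-bla cells; 16 h 37 C exposure; beta-lactamase read by LiveBLAzer fluorescence.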

[6] = p53 small molecule agonists, cell-based qHTS assay with rat liver microsomes (AID 1963578)
Summary of the method: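 Metabolic activation by rat liver microsomes and NADPH, each 0.5 mg/mL final, added right after compounds to p53RE-bla reporter cells (4,000/well, plated 5 h earlier). 16 h at 37 C, then LiveBLAzer substrate for 2 h at room temperature in the dark; fluorescence read-out.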

[7] = p53 small molecule agonists, cell-based qHTS assay with human liver microsomes: qHTS cell viability counter screen (AID 1963579); also: nearly all actives have a fitted effect of over 45% in size
Summary of the method: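 Metabolic activation used human liver microsomes and NADPH, both 0.5 mg/mL final, over 16 hours at 37 C on p53RE-bla cells (4,000/well). Cytotoxicity measured by CellTiter-Glo luminescence, 30 min at room temperature.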

[8] = p53 small molecule agonists, cell-based qHTS assay with rat liver microsomes: qHTS cell viability counter screen (AID 1963580); also: nearly all actives have a fitted effect of over 45% in size
Summary of the method: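 p53RE-bla HCT-116 cells were exposed 16 h at 37 C to compounds with rat liver microsomes (0.5 mg/mL) and NADPH (0.5 mg/mL). Viability was measured in the same wells as ATP content by CellTiter-Glo luminescence.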

[9] = p53 small molecule agonists, cell-based qHTS assay: qHTS cell viability counter screen (AID 1963581); also: nearly all actives have a fitted effect of over 45% in size
Summary of the method: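 p53RE-bla HCT-116 cells, compounds added 5 h after plating and incubated 16 h at 37 C. Cytotoxicity measured in the same wells as intracellular ATP by CellTiter-Glo luminescence after 30 min at room temperature.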

[10] = p53 small molecule agonists, cell-based qHTS assay (AID 1963582; active = well fitted activation curve with a large enough effect in the signal ratio in the repeat runs, not every such curve was filed as active; the % refers to the signal ratio)
Summary of the method: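 p53RE-bla reporter cells, compounds added in DMSO after 5 h plating, incubated 16 h at 37 C. Beta-lactamase read via 2 h room-temperature LiveBLAzer B/G FRET substrate, fluorescence intensity.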

[11] = target: Muscarinic acetylcholine receptor M1 (Homo sapiens) (UniProt P11229); assay: Cholinergic receptor muscarinic 1 (CHRM1) small molecule agonists, cell-based qHTS assay (AID 1963589); also: nearly all actives have a fitted effect of over 35% in size
Summary of the method: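 CHO cells stably expressing human CHRM1 were loaded with calcium dye for 1 h at 37 C, then compound was added in agonist mode. Intracellular calcium fluorescence was followed kinetically at 1 s intervals. Fifteen concentrations were tested in three independent runs.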

[12] = cAMP Responsive Elements (CRE) small molecule antagonists, cell-based qHTS assay (AID 1963591; active = well fitted inhibition curve with a large enough effect in the signal ratio in the repeat runs, not every such curve was filed as active; the % refers to the signal ratio)
Summary of the method: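 CRE-bla HEK293T cells plated 18 h, then given compound plus NKH477 at 0.25 uM final for 3 h at 37C. Beta-lactamase reporter read with LiveBLAzer B/G FRET substrate after 2 h at room temperature.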

[13] = target: Beta-2 adrenergic receptor (Homo sapiens) (UniProt P07550); assay: Adrenergic beta2 receptor (ADRB2) small molecule antagonists, cell-based qHTS assay (AID 1963592); also: series mostly up to about 92 µM; nearly all actives have a fitted effect of over 50% in size
Summary of the method: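 Cells (CHO, stable ADRB2 overexpression) incubated 18-20hr at 37C; compounds added from DMSO; agonist mix (1nM isoproterenol, 100uM IBMX, 25uM Ro-20-1724) added; 0.5hr RT; d2-cAMP and anti-cAMP-cryptate added; 1hr RT; 665/615 nm read.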

[14] = target: Beta-2 adrenergic receptor (Homo sapiens) (UniProt P07550); assay: Adrenergic beta2 receptor (ADRB2) small molecule agonists, cell-based qHTS assay (AID 1963593);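 also: CHO cells stably overexpressing human ADRB2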
Summary of the method: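 CHO cells stably over-expressing ADRB2 were plated overnight at 37C, then dosed with compounds plus a stimulation mix containing 100uM IBMX and 25uM Ro-20-1724 for 0.5hr at room temperature. cAMP was measured by HTRF competition, 1hr.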

[15] = target: D(2) dopamine receptor (Homo sapiens) (UniProt P14416); assay: Dopamine D2 receptor (DRD2) small molecule agonists, cell-based qHTS assay (AID 1963594); also: nearly all actives have a fitted effect of over 35% in size
Summary of the method: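 HEK293 cells stably expressing human DRD2, pre-treated with PDE inhibitor Ro20-1724 (0.1 mM final) and compound 10 min at room temperature, then stimulated with NKH477 (200nM […]) for 30 min. cAMP read by HTRF (665/620 nm).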

[16] = target: D(2) dopamine receptor (Homo sapiens) (UniProt P14416); assay: Dopamine D2 receptor (DRD2) small molecule antagonists, cell-based qHTS assay (AID 1963595; active = well fitted inhibition curve with a large enough effect in the signal ratio in the repeat runs, with a control signal flat; the % refers to the signal ratio)
Summary of the method: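 Antagonism was scored as restored cAMP in HEK293-DRD2 cells. These cells were stimulated with 200 nM NKH477 and 12 nM quinpirole for 30 min at room temperature, in the presence of 0.1 mM Ro20-1724.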

[17] = cAMP Responsive Elements (CRE) small molecule agonists, cell-based qHTS assay (AID 1963590)
Summary of the method: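 CRE-bla HEK 293T cells, 2,000/well in DMEM with 10% dialyzed FBS and 25 mM HEPES, pre-incubated 18 h at 37 C, then exposed to compound 3 h at 37 C. Beta-lactamase reporter read with LiveBLAzer B/G FRET substrate after 2 h at room temperature.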

[18] = target: 5-hydroxytryptamine receptor 2A (Homo sapiens) (UniProt P28223); assay: 5-hydroxytryptamine receptor 2A (HTR2A) small molecule antagonists, cell-based qHTS assay (AID 1963586); also: nearly all actives have a fitted effect of over 45% in size
Summary of the method: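 Antagonist-mode intracellular calcium assay: DOI (4 nM) added after 5 min compound pre-incubation at room temperature to dye-loaded HTR2A-CHO cells. Fluorescence followed for 3 min, sampled every second.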

[19] = target: 5-hydroxytryptamine receptor 2A (Homo sapiens) (UniProt P28223); assay: 5-hydroxytryptamine receptor 2A (HTR2A) small molecule agonists, cell-based qHTS assay (AID 1963587); also: nearly all actives have a fitted effect of over 30% in size
Summary of the method: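 CHO cells stably expressing human HTR2A, plated 18 h, loaded with calcium dye 1 h at 37 C. Agonist mode: compounds added and intracellular calcium fluorescence recorded kinetically for 2 min at 1 sec intervals.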

[20] = target: Muscarinic acetylcholine receptor M1 (Homo sapiens) (UniProt P11229); assay: Cholinergic receptor muscarinic 1 (CHRM1) small molecule antagonists, cell-based qHTS assay (AID 1963588); also: nearly all actives have a fitted effect of over 40% in size
Summary of the method: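 CHRM1-CHO calcium-flux assay, antagonist mode. Cells were seeded 18 h, dye-loaded 1 h at 37 C and given compound for 5 min at RT, then acetylcholine was added at 50nM. FDSS fluorescence was read 3 min; 15 concentrations, three runs.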

Chain of Muscarinic acetylcholine receptor M1 (Homo sapiens) (P11229 whole entry, looked up): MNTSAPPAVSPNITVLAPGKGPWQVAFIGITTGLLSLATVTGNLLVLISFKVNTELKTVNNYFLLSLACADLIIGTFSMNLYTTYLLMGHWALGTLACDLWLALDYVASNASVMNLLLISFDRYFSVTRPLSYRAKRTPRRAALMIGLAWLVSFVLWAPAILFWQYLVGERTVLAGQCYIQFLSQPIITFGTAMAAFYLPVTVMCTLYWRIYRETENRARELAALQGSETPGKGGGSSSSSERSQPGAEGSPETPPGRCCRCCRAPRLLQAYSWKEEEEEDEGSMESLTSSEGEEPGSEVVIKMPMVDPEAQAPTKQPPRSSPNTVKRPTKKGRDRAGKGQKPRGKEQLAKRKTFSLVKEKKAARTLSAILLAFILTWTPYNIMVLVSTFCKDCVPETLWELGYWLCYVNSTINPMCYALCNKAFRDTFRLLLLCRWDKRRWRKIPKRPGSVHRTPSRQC
Chain of KiSS-1 receptor (Homo sapiens) (Q969F8 whole entry, looked up): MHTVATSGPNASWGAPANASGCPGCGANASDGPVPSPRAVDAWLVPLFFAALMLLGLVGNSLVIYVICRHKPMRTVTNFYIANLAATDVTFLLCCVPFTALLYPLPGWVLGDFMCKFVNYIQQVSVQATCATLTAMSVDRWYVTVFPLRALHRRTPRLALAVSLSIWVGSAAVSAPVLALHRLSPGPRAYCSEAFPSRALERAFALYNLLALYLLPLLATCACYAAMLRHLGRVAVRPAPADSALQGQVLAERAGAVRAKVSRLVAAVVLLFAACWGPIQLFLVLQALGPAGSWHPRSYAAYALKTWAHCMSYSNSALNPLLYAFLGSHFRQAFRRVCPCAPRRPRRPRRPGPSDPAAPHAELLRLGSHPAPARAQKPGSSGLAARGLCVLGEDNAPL
Chain of D(2) dopamine receptor (Homo sapiens) (P14416 whole entry, looked up): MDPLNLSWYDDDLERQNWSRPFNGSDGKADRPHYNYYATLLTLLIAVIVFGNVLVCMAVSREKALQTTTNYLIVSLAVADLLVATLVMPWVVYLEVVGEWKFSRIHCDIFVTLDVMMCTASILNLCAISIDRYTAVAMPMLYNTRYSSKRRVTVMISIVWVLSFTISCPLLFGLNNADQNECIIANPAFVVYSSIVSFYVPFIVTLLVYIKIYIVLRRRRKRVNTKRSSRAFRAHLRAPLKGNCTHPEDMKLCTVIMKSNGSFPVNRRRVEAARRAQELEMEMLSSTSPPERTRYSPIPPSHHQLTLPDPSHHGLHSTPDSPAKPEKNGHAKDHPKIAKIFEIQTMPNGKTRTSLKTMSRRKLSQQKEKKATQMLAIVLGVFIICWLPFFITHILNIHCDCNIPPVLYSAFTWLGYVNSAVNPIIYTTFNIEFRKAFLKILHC
Chain of Beta-2 adrenergic receptor (Homo sapiens) (P07550 whole entry, looked up): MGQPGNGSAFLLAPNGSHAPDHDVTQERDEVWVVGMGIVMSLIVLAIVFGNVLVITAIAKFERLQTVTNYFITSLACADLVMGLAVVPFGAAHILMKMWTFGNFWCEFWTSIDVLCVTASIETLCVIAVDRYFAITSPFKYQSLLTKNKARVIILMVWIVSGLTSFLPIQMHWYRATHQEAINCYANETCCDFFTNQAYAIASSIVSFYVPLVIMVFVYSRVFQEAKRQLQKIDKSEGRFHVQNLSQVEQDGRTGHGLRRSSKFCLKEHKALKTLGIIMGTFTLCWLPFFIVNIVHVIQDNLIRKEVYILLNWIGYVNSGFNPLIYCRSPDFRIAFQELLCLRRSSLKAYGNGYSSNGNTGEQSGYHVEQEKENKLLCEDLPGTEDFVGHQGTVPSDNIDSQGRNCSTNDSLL
Chain of 5-hydroxytryptamine receptor 2A (Homo sapiens) (P28223 whole entry, looked up): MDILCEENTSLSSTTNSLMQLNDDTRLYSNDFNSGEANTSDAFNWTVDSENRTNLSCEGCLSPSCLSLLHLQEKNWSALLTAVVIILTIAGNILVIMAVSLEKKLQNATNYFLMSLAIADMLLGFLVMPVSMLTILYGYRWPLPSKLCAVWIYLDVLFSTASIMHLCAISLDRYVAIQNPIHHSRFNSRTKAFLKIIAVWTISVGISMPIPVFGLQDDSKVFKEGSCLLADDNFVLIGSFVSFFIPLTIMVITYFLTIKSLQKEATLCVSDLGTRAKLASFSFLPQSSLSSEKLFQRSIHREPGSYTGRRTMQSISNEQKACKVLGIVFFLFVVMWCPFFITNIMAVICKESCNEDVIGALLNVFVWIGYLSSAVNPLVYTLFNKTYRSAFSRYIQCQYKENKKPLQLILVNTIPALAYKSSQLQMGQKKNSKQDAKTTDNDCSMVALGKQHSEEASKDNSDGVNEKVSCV

| Structure (SMILES) | Potency [1] | Potency [2] | outcome [3] | outcome [4] | Potency [5] | Potency [6] | Potency [7] | Potency [8] | Potency [9] | Potency [10] | Potency [11] | Potency [12] | Potency [13] | Potency [14] | Potency [15] | Potency [16] | Potency [17] | Potency [18] | Potency [19] | Potency [20] |
| --- | --- | --- | --- | --- | --- | --- | --- | --- | --- | --- | --- | --- | --- | --- | --- | --- | --- | --- | --- | --- |
| COc1ccc2[nH]c(S(=O)Cc3ncc(C)c(OC)c3C)nc2n1 (stereo unspecified) | inactive | 21.1 µM (active) | inactive | inactive | inactive | inactive | inactive | inactive | inactive | inactive | inactive | inactive | inactive | inactive | inactive | inactive | – | – | – | – |
| CC(C)CC(=O)N[C@H](C(=O)N[C@H](C(=O)N[C@@H](CC(C)C)[C@@H](O)CC(=O)N[C@@H](C)C(=O)N[C@@H](CC(C)C)[C@@H](O)CC(=O)O)C(C)C)C(C)C (Isovaleryl-VV[Sta]A[Sta]-OH) | inactive | inactive | inactive | inactive | inactive | inactive | inactive | inactive | inactive | inactive | – | inactive | inactive | – | inactive | inactive | inactive | – | – | – |
| OC1CCC(C2CCCCC2)CC1 (stereo unspecified) | inactive | inactive | inactive | inactive | inactive | inactive | inactive | inactive | – | – | inactive | inactive | – | inactive | inactive | inactive | inactive | inactive | inactive | inactive |
| Nc1ccc(C(=O)NCC(=O)O)cc1 | inactive | inactive | inactive | inactive | inactive | inactive | – | inactive | inactive | inactive | inactive | – | inactive | – | inactive | inactive | inactive | inactive | inactive | inactive |
| CCOc1cc(OCC)c(C(C)=O)cc1OCC | inactive | inactive | inactive | inactive | inactive | inactive | inactive | – | – | inactive | inactive | – | inactive | inactive | inactive | inactive | – | inactive | inactive | inactive |
| CN(C(=O)CCCOc1ccc2[nH]c(=O)ccc2c1)C1CCCCC1 | 10.6 µM (active) | inactive | inactive | inactive | inactive | inactive | inactive | – | inactive | – | – | – | inactive | inactive | inactive | – | – | – | – | – |
| Cc1ccc(C(=O)c2ccccc2)cc1 | inactive | inactive | inactive | inactive | inactive | inactive | inactive | inactive | – | inactive | inactive | – | – | inactive | – | inactive | – | inactive | inactive | inactive |
| COc1ccc(C)cc1[N+](=O)[O-] | inactive | inactive | inactive | – | inactive | inactive | – | inactive | inactive | inactive | inactive | – | inactive | – | inactive | – | – | inactive | inactive | inactive |
